Bead autofluor – flagged as autofluorescent in microsphere protease counterscreen. compound autofluorescence counterscreen, microsphere flow cytometry; stronger effect = higher value. fluorescence intensity (no concentration beside the values). 360,000 tested, 3.1% active; in the data active means fluorescence intensity above about 16000; inconclusive means no clear call, values can overlap the other calls
Anthrax LF inh2 – Bacillus anthracis LF protease inhibitors, primary screen, biochemical, multiplex microsphere, MLPCN library; multiplex microsphere protease cleavage assay; inhibition, % at 10 µM; 360,000 tested, 0.12% active; in the data active means inhibition above about 30%; inconclusive means no clear call, values can overlap the other calls; further: plate controls were buffer without enzyme for full effect and enzyme alone for no effect
Target sequence (P15917 whole entry, looked up): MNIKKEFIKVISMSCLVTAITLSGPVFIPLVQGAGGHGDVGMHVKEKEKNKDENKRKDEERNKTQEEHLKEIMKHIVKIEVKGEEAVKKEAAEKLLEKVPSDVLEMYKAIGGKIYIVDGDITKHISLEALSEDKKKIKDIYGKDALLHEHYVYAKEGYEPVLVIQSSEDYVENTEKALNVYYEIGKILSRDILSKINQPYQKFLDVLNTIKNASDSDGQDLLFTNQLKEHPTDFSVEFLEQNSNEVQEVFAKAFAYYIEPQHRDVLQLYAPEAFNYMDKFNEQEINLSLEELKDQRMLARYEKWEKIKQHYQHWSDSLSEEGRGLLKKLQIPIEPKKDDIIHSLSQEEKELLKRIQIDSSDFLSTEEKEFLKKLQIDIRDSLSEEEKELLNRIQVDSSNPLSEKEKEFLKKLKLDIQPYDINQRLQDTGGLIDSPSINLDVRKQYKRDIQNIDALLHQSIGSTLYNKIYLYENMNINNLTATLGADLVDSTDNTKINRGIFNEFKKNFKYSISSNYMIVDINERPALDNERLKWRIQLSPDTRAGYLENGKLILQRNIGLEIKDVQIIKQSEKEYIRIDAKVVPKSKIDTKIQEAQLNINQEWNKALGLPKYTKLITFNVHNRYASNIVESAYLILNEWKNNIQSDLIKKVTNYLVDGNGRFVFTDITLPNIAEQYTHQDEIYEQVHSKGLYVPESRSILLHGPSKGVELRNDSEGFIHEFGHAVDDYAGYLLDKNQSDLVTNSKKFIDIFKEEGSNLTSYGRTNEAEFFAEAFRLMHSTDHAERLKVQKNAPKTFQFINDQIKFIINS
BoNT F protease – BoNT/F light chain protease inhibitors, primary screen, biochemical, flow cytometry, MLPCN library | Botulinum neurotoxin type F light chain protease (Clostridium botulinum) | Multiplex microsphere protease cleavage assay | inhibition, % at 10 µM | 360,000 tested, 0.22% active; in the data active means inhibition above about 35%, passing the limit was not always enough; inconclusive means no clear call, values can overlap the other calls; further: plate controls were buffer without enzyme for full effect and enzyme alone for no effect
3CLpro inhibitor – SARS-CoV 3CLpro protease inhibitors, primary screen, biochemical, quenched FRET; inhibition, % at 6 µM; 290,000 tested, 0.14% active; recombinant SARS-CoV 3CLpro, quenched FRET peptide cleavage; Replicase polyprotein 1ab (Severe acute respiratory syndrome coronavirus), P0C6X7; AID 1706, 2009; in the data active means inhibition above about 12%
DUSP3 inh – VHR1 phosphatase inhibitors, primary screen, biochemical, absorbance, uHTS. Dual specificity protein phosphatase 3 (Homo sapiens), P51452. recombinant VHR phosphatase, pNPP absorbance. inhibition, % at 13.3 µM. 290,000 tested, 0.52% active; in the data active means inhibition above about 50%
BoNT-A LC inh2 – BoNT/A light chain protease inhibitors, primary screen, biochemical, flow cytometry, MLPCN library; Botulinum neurotoxin type A light chain protease (Clostridium botulinum A str. ATCC 3502); multiplex microsphere protease substrate cleavage; inhibition, % at 10 µM; 360,000 tested, 0.17% active; in the data active means inhibition above about 30%; inconclusive means no clear call, values can overlap the other calls; further: plate controls were buffer without enzyme for full effect and enzyme alone for no effect
BoNTA LC inh 1 – BoNT/A light chain protease inhibitors, confirmation, biochemical, flow cytometry, cherry pick 1; shares compounds with BoNT F protease; multiplex microsphere protease assay; inhibition, % at 10 µM; 720 tested, 3% active; AID 602139, 2011; in the data active means inhibition above about 32%
BoNTF LC inh 1 – BoNT/F light chain protease inhibitors, confirmation, biochemical, flow cytometry, cherry pick 1; shares compounds with BoNT F protease; multiplex microsphere protease cleavage assay; inhibition, % at 10 µM; 720 tested, under 10 active
Anthrax LF CP1 – Bacillus anthracis LF protease inhibitors, confirmation, biochemical, multiplex microsphere, cherry pick 1. shares compounds with BoNT F protease. multiplex microsphere protease cleavage assay. inhibition, % at 10 µM. 720 tested, under 10 active
Starred values were filed as active, the others as inactive; i = inactive; ? = inconclusive; nt = no result shown; + = active, no number. A selection: hits, their analogues and other compounds. The true share with any hit is near 3.9%. Unless noted, how the calls were made is not given here.

SMILES | Bead autofluor | Anthrax LF inh2 | BoNT F protease | 3CLpro inhibitor | DUSP3 inh | BoNT-A LC inh2 | BoNTA LC inh 1 | BoNTF LC inh 1 | Anthrax LF CP1
CCOC(=O)C(NCc1ccc2c(c1)OCO2)(NC(=O)c1ccccc1)C(F)(F)F (configuration not stated) | 4793 | -2 | -14 | 2 | 33 | -1 | nt | nt | nt
CCCOc1ccc(CNC(=O)C2CCN(C(=O)N3CCOc4ccccc43)CC2)cc1 | 4591 | 0 | -8 | -5 | 33 | 0 | nt | nt | nt
O=S(=O)(Nc1cc2nc3ccccc3nc2n1Cc1ccccc1)c1ccc(Cl)cc1 | 2849 | 9 | -11 | 2 | -10 | 33* | 14 | -1 | 4
NC(=O)C(c1ncc(C(F)(F)F)cc1Cl)c1c(Cl)cccc1Cl (configuration not stated) | ? | ? | 48* | -3 | 23 | ? | 0 | -3 | 5
CCOc1ccc(CCNC(=O)COC(=O)c2cccnc2SC)cc1OCC | 6295 | -4 | 6 | nt | nt | 2 | nt | nt | nt
CCN(CC)S(=O)(=O)c1ccc(C)c(C(=O)Oc2cccc(-c3cnc4ccccc4n3)c2)c1 | 2119 | -1 | 35* | -7 | -6 | 6 | -2 | -5 | -7
CC(=O)C1C(c2ccc(F)cc2)c2c(noc2C)CC1(C)O (configuration not stated) | 4546 | -6 | 37* | 2 | 1 | -3 | 0 | 1 | 3
Cc1nn(C)c(C)c1S(=O)(=O)NC1CCCC1 | 3549 | 3 | 24 | -1 | 21 | 0 | nt | nt | nt
CCc1ccccc1Oc1nc(NCc2ccccc2)nc2ccsc12 | 3709 | -4 | -5 | nt | nt | 0 | nt | nt | nt
COc1ccc(CC(=O)Nc2nn(C)c3nc4c(C)cccc4cc23)cc1 | nt | nt | nt | -1 | 9 | nt | nt | nt | nt
O=C(COc1ccc(S(=O)(=O)NCc2ccccc2)cc1Cl)NCc1ccccn1 | 2862 | 22 | 68* | -1 | -25 | 13 | 2 | -4 | -1
CCOC(=O)c1ccccc1NC(=O)COC(=O)c1ccccc1C(=O)N(C)c1ccccc1 | 4278 | ? | ? | nt | nt | ? | nt | nt | nt
COc1ccc(CNC(=O)CN2C(=O)COc3ccc(S(=O)(=O)N4CCCC4)cc32)cc1 | 5784 | 2 | -2 | -1 | -2 | 53* | 0 | 2 | 0
COC(=O)CSc1nnc(-c2ccc(S(=O)(=O)N3CCC(C)CC3)cc2)o1 | nt | nt | nt | -1 | 34 | nt | nt | nt | nt
COCCN(Cc1ccc(OC)cc1)c1c(C)nc2ccc(C(=O)Nc3ccc(NC(C)=O)cc3)cn12 | 3528 | -4 | 4 | nt | nt | 0 | nt | nt | nt
COc1cc(NC(=O)CCn2c(=O)[nH]c3ccsc3c2=O)cc(OC)c1 | 4712 | 4 | 41* | -7 | -5 | 4 | 0 | -3 | -4
COc1ccccc1-c1ccc(SCc2ccccc2)nn1 | 4296 | 25 | 6 | 2 | 17 | 32* | 6 | -12 | 2
Cc1nn2c(c1-c1ccccc1)NC1=C(C(=O)CCC1)C2c1ccccc1 (configuration not stated) | 12476 | 3 | 36* | -2 | 17 | 28 | 0 | -4 | 2
COc1ccc(Br)cc1C1NC(=O)c2c(sc3c2CCN(C)C3)N1 (configuration not stated) | 3247 | 11 | 6 | nt | 50 | 8 | nt | nt | nt
O=S(=O)(c1ccc(Cl)cc1)N1CCN(c2ccccn2)CC1 | 3973 | -6 | 48* | 0 | 25 | -3 | 1 | -4 | -6
Cc1ccccc1-c1nc(CN2CCCC(C(=O)NCCCN3CCOCC3)C2)c(C)o1 (configuration not stated) | 24221* | 0 | 0 | -5 | 21 | 0 | nt | nt | nt
N#CC1(C#N)C(C(N)=O)C1c1ccccc1 (configuration not stated) | 2573 | 1 | 0 | 0 | 5 | 0 | nt | nt | nt
Nc1ccc(S(=O)(=O)Nc2nccc(/C=C/c3cccc(Br)c3)n2)cc1 | 3522 | 3 | 37* | -2 | 38 | -1 | 0 | -2 | -1
Cc1nnc(NC(=O)Oc2ccccc2)s1 | 9085 | -2 | 4 | -4 | 10 | 0 | nt | nt | nt
O=C(NCCc1ccccc1)c1ncn[nH]1 | 20498* | 2 | 0 | 0 | -18 | ? | nt | nt | nt
SMILES | Bead autofluor | Anthrax LF inh2 | BoNT F protease | 3CLpro inhibitor | DUSP3 inh | BoNT-A LC inh2 | BoNTA LC inh 1 | BoNTF LC inh 1 | Anthrax LF CP1
O=c1c2ccccc2nnn1-c1ccc(Br)cc1 | 4468 | 14 | 41* | 2 | 16 | -8 | 0 | 0 | -1
CCC(CC)C(=O)Nc1ccc(C(=O)Nc2cc(C)on2)cc1 | 4264 | -4 | -3 | 1 | 25 | 0 | nt | nt | nt
Cc1cc(C(=O)Nc2ccc(S(=O)(=O)Nc3onc(C)c3C)cc2)c(C)o1 | 10628 | -21 | 42* | -3 | 1 | 30* | 0 | 0 | -1
Cc1ccc(-c2csc(NC(=O)c3ccccc3F)c2C(=O)O)cc1 | 3981 | 20 | 35* | 10 | nt | 4 | 0 | -5 | -7
Cc1cc(C)c(C#N)c(SCC(=O)c2ccc(Cl)cc2Cl)n1 | 8216 | 1 | -2 | 0 | 42 | 1 | nt | nt | nt
COc1ccccc1-c1noc(-c2ccccc2C(=O)Nc2ccccc2)n1 | 4282 | -1 | 5 | -2 | -14 | 1 | nt | nt | nt
CC(=O)c1cc2c(cc1NS(=O)(=O)c1cccc(C(=O)O)c1)OCO2 | 2912 | 9 | 1 | -5 | 4 | 2 | nt | nt | nt
Cc1cc(-c2cccs2)c2c(N)c(C(=O)c3ccc4c(c3)OCO4)sc2n1 | 2808 | 22 | 16 | 4 | -13 | 56* | 21 | 0 | 15
COc1ccc(CCCc2nnc(SCC(=O)Nc3nc(C)cs3)n2C)cc1 | 11415 | -17 | 35* | -9 | 14 | ? | 0 | -6 | -1
Cc1ccc2nc3c(cc2c1)c(NC(=O)C(C)(C)C)nn3CC(C)C | 2974 | 49* | 15 | 1 | 20 | 2 | 1 | 2 | 0
O=C(NC1CS(=O)(=O)CC1NCc1ccccc1)c1ccccc1 (configuration not stated) | 8686 | 5 | 72* | 4 | -12 | 5 | 0 | -4 | 0
COC(=O)c1ccc(C(c2c(C)n(C)n(-c3ccccc3)c2=O)c2c(C)n(C)n(-c3ccccc3)c2=O)cc1 | 3335 | -6 | ? | 1 | -28 | -2 | nt | nt | nt
CC(=O)Nc1ccc(NC(=O)CSc2nnc(-c3cccnc3)o2)cc1 | ? | ? | -12 | nt | nt | -1 | nt | nt | nt
